High-throughput results deposited in PubChem by Sanford-Burnham Center for Chemical Genomics.
tim10-1 inh: inhibits growth of tim10-1 mutant yeast; S. cerevisiae tim10-1 ts strain growth, BacTiter-Glo, 24 h; inhibition, % at 20 µM; 2.2% of 330,000 active;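 active means inhibition of at least 40%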;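 further: mutant grown at 25 °C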
NLRP3 yeast inh: NALP3 inhibition in yeast; inhibition, % at 10 µM; AID 2825; Yeast reconstituted NLRP3/ASC/caspase-1, beta-gal luminescence, 24 h; 0.39% of 330,000 active;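 active means inhibition of 50% or more; inactive means inhibition below 50%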
tim23-1 inh: growth inhibitors of tim23-1 mutant yeast; 1.3% of 330,000 active; S. cerevisiae tim23-1 growth, BacTiter-Glo luminescence, 24 h; inhibition, % at 20 µM;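 active means growth inhibition of the mutant yeast at or above 50%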;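 further: temperature-sensitive mutant grown at 25 °C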
NALP1 yeast inh: NALP1 inhibition | S. cerevisiae NALP1/ASC/caspase-1 growth, X-gal OD620, 72 h | inhibition, % at 10 µM | 0.61% of 280,000 active; in the data active means inhibition mostly above about 24%, no sharp cut-off; inactive means mostly below about 32%
TIM10 inh: inhibits growth of TIM10 yeast strain | 1.4% of 330,000 active | inhibition, % at 10 µM | S. cerevisiae TIM10 strain growth, BacTiter-Glo luminescence, 24 h | AID 463195;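 active means inhibition of 40% or more at the single tested concentration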;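 further: wild-type TIM10 isogenic control strain grown at permissive 25 °C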
tim10-1 conf: tim10-1 yeast growth inhibition, confirmed | shares compounds with tim10-1 inh | S. cerevisiae tim10-1 ts strain growth, BacTiter-Glo, 24 h | inhibition, % at 20 µM | 56% of 7,400 active | AID 463213;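 active means inhibition of yeast growth at or above a set limit in either of two repeat tests at 20 µM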;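 further: tim10-1 mutant grown at permissive 25 °C to find synthetic lethal compounds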
Large screens that a line does not name were inactive (follow-up assays come after a bar, where shown). An excerpt weighted towards active compounds, which were near 4% of everything screened.

CCCCN(Cc1ccco1)C(=O)C1CCCN(c2ncnc3c2nc2n3CCCCC2)C1 (centres undefined)	tim10-1 inh 41 | tim10-1 conf inactive
CCCCCCCNC1=CC(=O)CC(c2ccco2)C1 (centres undefined)	tim10-1 inh 49.6 | tim10-1 conf inactive
CCC(C)Oc1nc(C)cc(C)c1S(=O)(=O)c1ccccc1C (centres undefined)	tim10-1 inh 44 | tim10-1 conf inactive
COCC1CCN(Cc2nc(-c3cccs3)no2)C1 (centres undefined)	none
O=C(NC(=S)Nc1ccc(S(=O)(=O)N2CCCCC2)cc1)c1cccs1	none
O=C(O)c1ccc(CSc2nc3ccc(N4C(=O)C5C6C=CC(C6)C5C4=O)cc3s2)cc1 (centres undefined)	tim10-1 inh 52 | tim10-1 conf inactive
CC1Cc2ccccc2N1C(=O)CSc1nnnn1Cc1ccccc1 (centres undefined)	tim10-1 inh 60 | tim10-1 conf 45
C=CCSc1nc(N(CC)CC)c2sccc2n1	tim10-1 inh 44 | tim10-1 conf inactive
Cn1nccc1C(=O)Nc1sc2c(c1C#N)CCCC2	none
CCCc1cc(=O)[nH]c(SCC(=O)N(CC)c2c(N)n(Cc3ccccc3)c(=O)[nH]c2=O)n1	none (no result: NALP1 yeast inh)
Cn1cc(Br)c(C(=O)Nc2c(F)c(F)c(F)c(F)c2F)n1	none
Cc1ccc(/C(N)=N/OC(=O)CN(C)S(=O)(=O)c2ccc(C)cc2)cc1	tim10-1 inh 47 | tim10-1 conf inactive
Nc1nc2ccccc2n1/N=C/c1cccnc1	none (no result: NALP1 yeast inh)
COc1ccc(Cn2c(/C=C/c3ccccc3)nc3ccccc32)cc1	tim10-1 inh 46 | tim10-1 conf inactive
CC(OC(=O)COc1ccc(Nc2ccccc2)cc1)C(=O)N(C)c1ccccc1 (centres undefined)	tim10-1 inh 42 (no result: NALP1 yeast inh) | tim10-1 conf 30
COc1cccc(-c2ncc3ccccc3c2COC(=O)c2ccc(C(C)(C)C)cc2)c1	none (no result: NALP1 yeast inh)
Cc1cc(C)nc(SCc2cc(=O)c(OC(=O)c3ccc(Br)o3)co2)n1	none
O=C1CC(c2ccccc2Cl)CC(O)=C1C=Nc1ccccc1 (centres undefined)	tim10-1 inh 44 | tim10-1 conf 41
Cc1ccc2cc(CN(c3ccccc3)S(=O)(=O)c3ccccc3)c(=O)[nH]c2c1	none
Cn1nc(-c2ccccc2)cc1NC(=O)Nc1ccc(C(C)(C)C)cc1	tim10-1 inh 41 (no result: NALP1 yeast inh) | tim10-1 conf 39
OCC[C@H]1C[C@H](O)[C@@H](O)[C@@]2(OCCCc3ccccc32)O1	none (no result: NALP1 yeast inh)
O=C(NCCCc1ccccc1)c1cc([N+](=O)[O-])ccc1Cl	tim10-1 inh 41 | tim10-1 conf inactive
CC(=O)Nc1cc(C(=O)N2CCc3ccccc3C2)ccc1Sc1ccc(F)cc1	none
Cc1cc(C)nc(N2N=C(CSc3ccc(Cl)cc3)CC2=O)n1	tim10-1 inh 45 | tim10-1 conf inactive
COc1ccc(-n2c(C)cc(C(=O)CSc3nnc(-c4ccoc4C)n3C)c2C)cc1	tim10-1 inh 40.2 | tim10-1 conf inactive
COc1cc(C(=O)Nc2ccc(S(=O)(=O)N3CCCCC3C)cc2)cc(OC)c1OC (centres undefined)	tim10-1 inh 46 | tim10-1 conf 38
Cc1ccc(S(=O)(=O)NCCSc2nnnn2-c2ccccc2)cc1	none
O=C1NC(=O)/C(=C/c2cccc3ccccc23)S1	tim10-1 inh 47 | tim10-1 conf 35
Cc1[nH]c(=O)c(C#N)c(C)c1CCC(=O)NCc1ccc(Cl)cc1	none
Cc1cc(C)c2c(N)c(C(=O)Nc3c(C)n(C)n(-c4ccccc4)c3=O)sc2n1	none
O=C(c1ccccc1)N1CCN(c2ncnc3c2cnn3-c2ccccc2)CC1	none
CCOc1ccc(/C=N/NC(=O)c2csc(C)c2C)c(OCC)c1	none
COc1ccc(OCC(=O)NC(=S)N2CCCc3ccccc32)cc1	none
CC1(c2ccccc2)NC(=O)N(CC(=O)Nc2nnc(C3CC3)s2)C1=O (centres undefined)	none
O=C(O)COc1ccc(Br)cc1/C=N\Nc1ccccn1	none
CC(=O)c1c(C)[nH]c(C(=O)Nc2nc(-c3ccc(-c4ccccc4)cc3)cs2)c1C	tim10-1 inh 45.4 | tim10-1 conf inactive
Cc1cc(C)cc(Nc2ncc3c(n2)CC(c2ccco2)CC3=O)c1 (centres undefined)	tim10-1 inh 45 | tim10-1 conf 33
CCc1ccc(OCC2NCCc3cc(OC)c(OC)cc32)cc1 (centres undefined)	none
CC(=O)CN1C(=O)NC2(CCCc3ccccc32)C1=O (centres undefined)	none
COC(=O)C1=C(C)NC(C)=C(C(=O)O[C@@H]2CCCN(Cc3ccccc3)C2)[C@@H]1c1cccc([N+](=O)[O-])c1	tim10-1 inh 45 (no result: NALP1 yeast inh) | tim10-1 conf inactive
CCOC(=O)c1c(NC(=S)N2CCN(C)CC2)sc(C)c1-c1ccccc1	tim10-1 inh 43 | tim10-1 conf 31
CCC(=O)Nc1nc2ccc3nc(C)sc3c2s1	tim10-1 inh 48 (no result: NALP1 yeast inh) | tim10-1 conf inactive
O=C(CCN1C(=O)/C(=C/c2ccccc2Cl)SC1=S)NN1CCOCC1	none
CC1CCCC2(C1)NC(=S)c1c(sc3c1CCCC3)N2 (centres undefined)	tim10-1 inh 42 | tim10-1 conf inactive
Cc1cc(-c2nc3ccccc3o2)c2ccccc2n1	tim10-1 inh 41 | tim10-1 conf inactive
Fc1ccc(-n2nnnc2-c2cnc(-c3cccs3)nc2C(F)(F)F)cc1	tim10-1 inh 40.5 | tim10-1 conf inactive
O=C(O)COc1ccc(/C=N/n2cnc3scc(-c4cccs4)c3c2=O)cc1	none (no result: tim10-1 inh, NLRP3 yeast inh, tim23-1 inh, TIM10 inh)
O=C(c1ccco1)N1CCN=C1SCc1cccnc1	none
Cc1cccc(Sc2ccc([N+](=O)[O-])cc2[N+](=O)[O-])n1	tim10-1 inh 44 | tim10-1 conf inactive
CC(OC(=O)c1cccs1)C(=O)NC1CCCCC1C (centres undefined)	none (no result: NALP1 yeast inh)
COc1ccc(C(NC(C)=O)c2cc(Cl)c3cccnc3c2O)cc1OC (centres undefined)	tim10-1 inh 40 | tim10-1 conf inactive
C/C(=N/Nc1nc(-c2ccc(Cl)cc2)cs1)c1cccs1	tim10-1 inh 45 | tim10-1 conf inactive
Cc1cccc(C2=NN(c3ccccc3)[C@@H](C(=O)N3CCOC3=O)[C@@H]2c2ccccc2)c1	none (no result: NLRP3 yeast inh, NALP1 yeast inh)
N#CC(C#N)=CC1=C2OC(c3ccccc3)=CC(c3ccccc3)=C2CCC1	tim10-1 inh 48.4 | tim10-1 conf inactive
CC(C)CC(C(=O)O)N1C(=O)C2C3C=CC(C2C1=O)C1C(=O)N(C(CC(C)C)C(=O)O)C(=O)C31 (centres undefined)	none
CCNC(=S)NNC(=O)c1cc(-c2ccccc2C)nc2ccccc12	tim10-1 inh 46 | tim10-1 conf 46
N#C/C(=C\c1ccc(N2CCOCC2)c([N+](=O)[O-])c1)c1nc2ccccc2[nH]1	none
Cc1ccccc1CN1CCN(c2nc3ccccc3s2)CC1	tim10-1 inh 41 | tim10-1 conf inactive
COc1ccccc1NC(=O)c1cnc(SCC(=O)NCC2CCCO2)n(C)c1=O (centres undefined)	none (no result: NALP1 yeast inh)
Cc1c(Cl)cccc1NC(=O)CSc1nncn1-c1ccccn1	none
CCOc1ccc(N(Cc2cc3ccc(C)cc3[nH]c2=O)S(=O)(=O)c2ccccc2)cc1	tim10-1 inh 42 | tim10-1 conf inactive
